From PMC4336329 (PLoS ONE, 2015) come the findings set out here.

Structures are written as SMILES. Hit rate of the full screen: of about 310,000 compounds, about 14,000 (4.5%) showed an effect of 50% or more. Effects have a minus sign here. The full list was thinned out, with strong results kept by preference.
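Further: peak tail current of the secondary pulse compared with the same well before compound.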

Chain of human ether-à-go-go-related gene (hERG) potassium channel (Q12809 whole entry, looked up): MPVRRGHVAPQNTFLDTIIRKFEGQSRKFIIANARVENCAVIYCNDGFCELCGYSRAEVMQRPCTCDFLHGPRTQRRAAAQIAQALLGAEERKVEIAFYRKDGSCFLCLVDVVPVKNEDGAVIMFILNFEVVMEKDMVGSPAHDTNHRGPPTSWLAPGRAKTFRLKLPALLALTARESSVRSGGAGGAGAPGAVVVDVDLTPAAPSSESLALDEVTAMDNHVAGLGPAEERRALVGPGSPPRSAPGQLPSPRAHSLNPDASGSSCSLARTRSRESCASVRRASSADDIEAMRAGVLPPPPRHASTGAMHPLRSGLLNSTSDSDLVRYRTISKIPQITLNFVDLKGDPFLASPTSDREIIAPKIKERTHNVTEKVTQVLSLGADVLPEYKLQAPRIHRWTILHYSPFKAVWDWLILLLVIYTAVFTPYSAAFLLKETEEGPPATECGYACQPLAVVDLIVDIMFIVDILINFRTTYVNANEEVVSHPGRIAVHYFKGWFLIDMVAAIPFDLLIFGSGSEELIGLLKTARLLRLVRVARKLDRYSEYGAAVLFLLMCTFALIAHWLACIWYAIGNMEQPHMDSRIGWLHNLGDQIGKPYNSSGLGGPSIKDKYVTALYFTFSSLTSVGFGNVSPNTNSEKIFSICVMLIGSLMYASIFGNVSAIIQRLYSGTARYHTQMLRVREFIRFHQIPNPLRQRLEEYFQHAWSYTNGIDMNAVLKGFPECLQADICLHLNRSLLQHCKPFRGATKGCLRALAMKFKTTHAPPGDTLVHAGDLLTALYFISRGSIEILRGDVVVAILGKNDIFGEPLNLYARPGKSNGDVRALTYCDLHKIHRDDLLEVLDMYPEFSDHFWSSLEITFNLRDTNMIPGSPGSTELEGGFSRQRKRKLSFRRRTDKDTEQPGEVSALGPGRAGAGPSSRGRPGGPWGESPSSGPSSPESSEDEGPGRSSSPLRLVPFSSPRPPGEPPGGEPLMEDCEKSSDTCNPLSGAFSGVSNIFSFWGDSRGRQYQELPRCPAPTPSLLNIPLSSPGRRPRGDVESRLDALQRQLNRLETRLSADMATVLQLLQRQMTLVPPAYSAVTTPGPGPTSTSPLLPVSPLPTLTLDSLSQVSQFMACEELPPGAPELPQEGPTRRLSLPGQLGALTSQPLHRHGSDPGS

The assay concerns the target human ether-à-go-go-related gene (hERG) potassium channel (human, UniProt Q12809). Put plainly: primary screen, population patch clamp on CHO cells stably expressing hERG; higher = less effect of the substance.
As to `NC(=O)c1cc(S(=O)(=O)Nc2ccccc2)cs1`, the “hERG current change (%, negative = inhibition) at 10uM” value is given as 1.39%.
The same measure for `CCN(c1cccc(C)c1)C(C(=O)Nc1ccc(OC)cc1)c1cc2c(cc1[N+](=O)[O-])OCO2` (stereo not drawn): 21.1%; for `COCc1c(C(=O)N2CCN(Cc3c(F)cccc3Cl)CC2)oc2ccccc12`: -12.2%; for `COc1ccc(CCNS(=O)(=O)c2ccc(Br)s2)cc1`: -5.73%.
Turning to `O=C(O)c1ccc(N2C(=O)CSC2c2cccc([N+](=O)[O-])c2)cc1` (stereo not drawn), the “hERG current change (%, negative = inhibition) at 10uM” value worked out at 15.5%.
`O=C(NCCCN1CCN(Cc2ccccc2Cl)CC1)Nc1ccccc1`: the “hERG current change (%, negative = inhibition) at 10uM” value was -56.8%.
Consider `O=S1(=O)N=C(N2CCN(c3ccc(F)cc3)CC2)c2ccccc21`, for which the “hERG current change (%, negative = inhibition) at 10uM” value is recorded as -8.87%.
On to `CCn1c(SCc2cccc(C)c2)nnc1-c1ccccc1`, for which the “hERG current change (%, negative = inhibition) at 10uM” value is -32.9%.
Take `O=C(CN1CCN(c2cccc(Cl)c2)CC1)Nc1ccc([N+](=O)[O-])cc1C(=O)Nc1ccccc1F`: the “hERG current change (%, negative = inhibition) at 10uM” value is given as 14.4%.
Consider `O=C(c1ccc2c(c1)OCO2)N1CCOCC1`, for which the “hERG current change (%, negative = inhibition) at 10uM” value was 17.5%.
`CN(C)CCC1Sc2ccccc2Oc2ccccc21.O=C(O)C(=O)O` (stereo not drawn): the “hERG current change (%, negative = inhibition) at 10uM” value is -24.8%.
The same measure for `CC1CC(C)CN(c2ncnc3c2cnn3C)C1` (stereo not drawn): -69.8%; for `CCC(C)(C)n1nnnc1C(c1ccccc1OC)N1CCSCC1` (stereo not drawn): -24.1%; for `Cc1cc(NC(=O)c2cc(-c3ccc(Br)cc3)on2)no1`: 17.6%.
As for `CCN1CCN(CCNC(=O)C2CCCN(Cc3nc(-c4cccc(Cl)c4)oc3C)C2)CC1` (stereo not drawn), the “hERG current change (%, negative = inhibition) at 10uM” value is reported as -6.73%.
For the compound `CNc1cnn(-c2ccc(C)cc2)c(=O)c1Sc1ccc(C)cc1`, the “hERG current change (%, negative = inhibition) at 10uM” value came out at -8.7%.
As for `O=[N+]([O-])c1ccc(Cl)cc1CNc1ccc(F)c(F)c1`, the figure is 0.95%.
In the case of `CN(c1ccc(OCC(=O)OCC(=O)Nc2ccccc2)cc1)S(=O)(=O)c1ccc(F)cc1`, the “hERG current change (%, negative = inhibition) at 10uM” value is recorded as -11.9%.
The same measure for `O=C(CCN1C(=O)c2ccccc2C1=O)N1CCN(Cc2ccccc2)CC1`: -22.8%; for `O=C(C1CCN(c2ncnc3c2nc2n3CCCCC2)CC1)N1CCN(c2ccccc2F)CC1`: -33.1%; for `Cc1ccccc1C(OCC(O)CN1CCN(CCO)CC1)c1ccccc1.O=C(O)C(=O)O` (stereo not drawn): -12.1%.
In the case of `O=C(CCN1C(=O)c2ccccc2C1=O)N1CCN(C(=O)c2ccccc2)CC1`, the “hERG current change (%, negative = inhibition) at 10uM” value is on record as 0.00878%.
`Cc1ccc(CS(=O)(=O)Cc2ccc(C(=O)NCCCN3CCOCC3)o2)cc1`: the “hERG current change (%, negative = inhibition) at 10uM” value is recorded as 6.75%.
Turning to `Cc1ccc(C(=O)Nc2cccc(NC(=O)c3ccc(C)cc3)n2)cc1`, the “hERG current change (%, negative = inhibition) at 10uM” value was 2.01%.
In the case of `COc1ccc(/C=C2\SC(=O)N(CCC(=O)NCCCn3ccnc3)C2=O)cc1`, the “hERG current change (%, negative = inhibition) at 10uM” value was -43.2%.
On to `COc1ccc(CCC(C)Nc2ccc(F)c(F)c2)cc1` (stereo not drawn), for which the “hERG current change (%, negative = inhibition) at 10uM” value is 5.47%.
For `COc1ccccc1NC(=O)CN1CCN(CC(=O)Nc2ccc(OC)c(OC)c2)CC1`, the “hERG current change (%, negative = inhibition) at 10uM” value is -24.4%.
As for `Cc1ccc(-c2nc(NCCCO)c3ccccc3n2)cc1`, the figure is -41.2%; as for `COc1ccc(-c2nnc3sc(-c4ccccn4)nn23)cc1`, -13.2%.
Consider `Cc1ccc(Cl)cc1NC(=O)CN1CCN(C(=O)C2CCCO2)CC1` (stereo not drawn), for which the “hERG current change (%, negative = inhibition) at 10uM” value is recorded as -29.8%.
Regarding `O=C(NCCN1CCN(c2ccccc2Cl)CC1)Nc1ccccc1`, the “hERG current change (%, negative = inhibition) at 10uM” value worked out at -34.1%.
Turning to `CCCCn1c(SCc2ccccn2)nc2c1c(=O)n(C)c(=O)n2C`, the “hERG current change (%, negative = inhibition) at 10uM” value is listed as -8.02%.
Regarding `COc1ccccc1N1CCN(C(=O)CCCn2nc(C)c([N+](=O)[O-])c2C)CC1`, the “hERG current change (%, negative = inhibition) at 10uM” value is listed as -19.1%.
With `CO/N=C/c1ccc(N2CCN(C(=O)c3ccc(F)cc3)CC2)c([N+](=O)[O-])c1`, the “hERG current change (%, negative = inhibition) at 10uM” value is -78.3%.
`CCc1ccc(NC(=O)Nc2cc(C(=O)O)ccc2N2CC3CC(C2)c2cccc(=O)n2C3)cc1` (stereo not drawn): the “hERG current change (%, negative = inhibition) at 10uM” value stood at 20.4%.
On to `CCC1CCC(N2CCN(c3ccc(F)cc3)CC2)CC1` (stereo not drawn), for which the “hERG current change (%, negative = inhibition) at 10uM” value is given as -52.1%.
`O=C(CCC1CCCC1)N[C@@H](Cc1ccc(O)cc1)C(=O)O`: the “hERG current change (%, negative = inhibition) at 10uM” value was 28.8%.
As for `Nc1nc2n(n1)C(=O)CC(c1ccccc1[N+](=O)[O-])N2` (stereo not drawn), the “hERG current change (%, negative = inhibition) at 10uM” value is recorded as 41.7%.
As for `O=C(CN1CCN(c2ccccn2)CC1)Nc1ccc(OCc2ccccc2)cc1`, the “hERG current change (%, negative = inhibition) at 10uM” value is given as -45.3%.
Turning to `COc1ccc(S(=O)(=O)Nc2cccc(S(=O)(=O)NC3=NCCC3)c2)cc1[N+](=O)[O-]`, the “hERG current change (%, negative = inhibition) at 10uM” value is recorded as 18.6%.
In the case of `Cn1c(=O)n(C)c2cc([N+](=O)[O-])c(N3CCN(C(=O)c4cccc(Cl)c4)CC3)cc21`, the “hERG current change (%, negative = inhibition) at 10uM” value is -64.2%.
As to `O=C(NCCCN1CCOCC1)c1cc(-c2ccc(Br)cc2)nc2ccccc12`, the “hERG current change (%, negative = inhibition) at 10uM” value is listed as -39.7%.
As for `COc1ccc2c(c1)CC(N1CCN(C)CC1)c1cc(OC)ccc1S2.O=C(O)/C=C\C(=O)O` (stereo not drawn), the figure is -25.9%; as for `O=C(c1cccc(S(=O)(=O)Nc2ccccc2Cl)c1)N1CCC1`, -0.443%; as for `CCO[C@H]1OC(C(=O)NCc2ccccc2)=C[C@@H](c2cn(C(C)=O)c3ccccc23)[C@@H]1CCCO`, -64.3%.
The same measure for `COc1ccccc1CNC(=O)C1CC2Cn3c(nc4cc5ccccc5cc43)C2N1C` (stereo not drawn): -43.8%; for `Cc1cc(C(=O)N2CCCC(N3CCN(c4cccc(C(F)(F)F)c4)CC3)C2)no1` (stereo not drawn): -2.14%; for `CC(C)C(NC(=O)C1CCCCC1)C(=O)NCc1ccccn1` (stereo not drawn): 9.17%.
Take `CCOc1ccccc1OCC(=O)OCC(=O)c1c(N)n(CC(C)C)c(=O)n(C)c1=O`: the “hERG current change (%, negative = inhibition) at 10uM” value is reported as -67.5%.
Take `COc1ccccc1C(=O)N1CCN(c2cccc(Cl)c2)CC1`: the “hERG current change (%, negative = inhibition) at 10uM” value is recorded as 0.406%.
As for `O=C(COC(=O)c1ccccc1NC(=O)c1ccco1)NC1CCS(=O)(=O)C1` (stereo not drawn), the figure is -2.03%; as for `CC(OC(=O)c1cccs1)C(=O)NC1CCCCC1C` (stereo not drawn), -66.7%.
`CC(=O)Nc1ccc(NC(=O)C(C)Sc2n[nH]c(=O)n2Cc2ccccc2)cc1` (stereo not drawn): the “hERG current change (%, negative = inhibition) at 10uM” value is listed as 16%.
On to `COc1ccc(OCC(=O)NNC(=S)NC(=O)c2ccc([N+](=O)[O-])cc2)cc1`, for which the “hERG current change (%, negative = inhibition) at 10uM” value is 15.6%.
For `COCCNC(=O)Nc1ccc2c(c1)N(C)C(=O)CS2`, the “hERG current change (%, negative = inhibition) at 10uM” value is 11.5%.
As for `O=C(CCCN1C(=O)/C(=C/c2ccccc2)SC1=S)Nc1cccc(O)c1`, the figure is 2.17%.
Consider `CCOC(=O)C1(CCOc2ccccc2)CCN(C(=O)c2cncs2)CC1`, for which the “hERG current change (%, negative = inhibition) at 10uM” value is on record as -70.7%.
As for `Cn1c(-c2ccc3c(c2)OCO3)cnc1N`, the figure is -16.5%.
As for `CCCn1c(=O)c2sccc2n2c(CCCC(=O)NCc3cccnc3)nnc12`, the figure is 19.2%; as for `COc1cc(OC)c(OC)cc1CNCCc1ccc(OC)c(OC)c1`, -6.55%.
For `COc1ccc(CN2CCOCCOCCOCCOCC2)cc1`, the “hERG current change (%, negative = inhibition) at 10uM” value is listed as -36%.
The same measure for `CC1=C(C(=O)Nc2ccccn2)C(c2ccc(N(C)C)cc2)n2ncnc2N1` (stereo not drawn): -62.7%; for `Cc1ccc(OCC(=O)O/N=C(\N)c2ccccn2)cc1C`: -11.3%; for `O=C(CON=C1c2ccccc2-c2ccccc21)NC12CC3CC(CC(C3)C1)C2`: -7.23%.
The same measure for `COc1ccc(CC2(CO)CCN(CC3=CC[C@H]4C[C@@H]3C4(C)C)CC2)cc1`: -58.7%; for `Br.CC(C)(C)c1ccc(OCC(=O)NN2Cc3ccccc3C2=N)cc1`: -65.5%; for `CCOC(=O)Nc1ccc2c(c1)N(C(=O)C(C)N1CCCC1)c1ccccc1CC2.Cl` (stereo not drawn): -60.2%.
In the case of `C=CCSc1nc2ccsc2c(=O)n1-c1cccnc1`, the “hERG current change (%, negative = inhibition) at 10uM” value was -8.97%.
As to `Nc1cc(N)nc(SCC(=O)Nc2ccc3c(c2)OCCCO3)n1`, the “hERG current change (%, negative = inhibition) at 10uM” value is given as 8.03%.
For the compound `CCOc1ccc(S(=O)(=O)N2CCOCC2)cc1NC(=O)CSCc1ccc(C)cc1`, the “hERG current change (%, negative = inhibition) at 10uM” value is listed as -53.2%.
For `COc1cc2c(cc1OC)/C(=C/c1ccc(Cl)cc1)C(=O)OC2`, the “hERG current change (%, negative = inhibition) at 10uM” value is given as -36.4%.
With `CC(=O)c1ccc(OCCCC(=O)N2CCN(S(=O)(=O)c3cc(C)ccc3C)CC2)cc1`, the “hERG current change (%, negative = inhibition) at 10uM” value is -37.1%.
`CCC(=O)N1CCN(c2ccccc2NC(=O)COc2cccc(C)c2)CC1`: the “hERG current change (%, negative = inhibition) at 10uM” value turned out to be -38.2%.
On to `Cc1ccc(-c2noc(C3CCCN(C(=O)c4cccc(Cl)c4)C3)n2)o1` (stereo not drawn), for which the “hERG current change (%, negative = inhibition) at 10uM” value was found to be -43.4%.
The same measure for `Cc1cc(C)c2nc(-n3nc(C)cc3N)cc(C)c2c1`: 20%; for `Cc1ccc(Cl)cc1NC(=O)CN1CCN(S(=O)(=O)N2CCOCC2)CC1`: -64.3%.
As to `Cc1ccccc1-n1nc(C(=O)c2cccs2)cc(-c2nc3ccccc3[nH]2)c1=N`, the “hERG current change (%, negative = inhibition) at 10uM” value is -1.9%.
The same measure for `C=CCNc1oc(/C=C/c2ccccc2)nc1C#N`: -28%.
As for `CC(=O)Nc1ccc(NC(=O)C2CC(=O)Nc3nc4ccccc4n32)cc1` (stereo not drawn), the figure is 24.6%.
Take `Clc1nc(CN2CCCCC2)nc2sc3c(c12)CCC3`: the “hERG current change (%, negative = inhibition) at 10uM” value was -33.6%.
`Clc1ccc(CN2CCCCCCC2)cc1`: the “hERG current change (%, negative = inhibition) at 10uM” value is given as -33.1%.
As for `O=C(Nc1cc(C(=O)N2CCN(c3ccccc3O)CC2)ccc1Cl)c1cccs1`, the “hERG current change (%, negative = inhibition) at 10uM” value is on record as -60.1%.
In the case of `O=C(/C=C/c1cccc([N+](=O)[O-])c1)NCc1ccccc1`, the “hERG current change (%, negative = inhibition) at 10uM” value came out at -23.2%.
Regarding `NC(N)=Nc1nc(-c2ccccc2)c2cc(F)ccc2n1`, the “hERG current change (%, negative = inhibition) at 10uM” value is on record as -66.2%.
